Records with an inconclusive call do not appear. Activity calls are given as the source filed them. Unless noted, the call rests on the fitted dose curve; in most records, active means well fitted curve in the direction sought with a large enough effect in the repeat runs; inconclusive means weak or mixed curves; inactive means no such curve, though single readings can be large; an effect the other way counts as inactive or inconclusive.
Key:
[1] = qHTS assay to identify small molecule antagonists of the estrogen receptor beta (ER-beta) signaling pathway - cell viability counter screen (AID 1259382);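 further: HEK293T cells carrying ER-beta-UAS-bla reporter stimulated with estradiol; series mostly up to about 92 µM; nearly all actives have a fitted effect of over 55% in size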
Procedure, shortened: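 Cytotoxicity counter screen multiplexed with the beta-lactamase antagonist assay: GripTite HEK293T ER-beta-bla cells were treated 16 hr with test chemicals in the presence of 1nM 17-beta-estradiol, and viability was measured by CellTiter-Glo.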

[2] = qHTS assay to identify small molecule agonists or antagonists of the thyroid stimulating hormone receptor (TSHR) signaling pathway - wild type cell line counter screen (AID 1259384; calls by dose curve)
Procedure, shortened: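 Wild-type HEK293 cells were plated 18 h at 37 C/5% CO2, pin-dosed with compound plus Ro20-1724 medium, held 30 min at room temperature, then given cAMP-d2 and anti-cAMP-cryptate; fluorescence was read after 1 h. Fifteen concentrations, triplicate.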

[3] = target: Thyrotropin receptor (Homo sapiens) (UniProt P16473); assay: qHTS assay to identify small molecule antagonists of the thyroid stimulating hormone receptor (TSHR) signaling pathway (AID 1259385; calls by dose curve; further: nearly all actives have a fitted effect of over 20% in size)
Sequence of Thyrotropin receptor (Homo sapiens) (P16473 whole entry, looked up): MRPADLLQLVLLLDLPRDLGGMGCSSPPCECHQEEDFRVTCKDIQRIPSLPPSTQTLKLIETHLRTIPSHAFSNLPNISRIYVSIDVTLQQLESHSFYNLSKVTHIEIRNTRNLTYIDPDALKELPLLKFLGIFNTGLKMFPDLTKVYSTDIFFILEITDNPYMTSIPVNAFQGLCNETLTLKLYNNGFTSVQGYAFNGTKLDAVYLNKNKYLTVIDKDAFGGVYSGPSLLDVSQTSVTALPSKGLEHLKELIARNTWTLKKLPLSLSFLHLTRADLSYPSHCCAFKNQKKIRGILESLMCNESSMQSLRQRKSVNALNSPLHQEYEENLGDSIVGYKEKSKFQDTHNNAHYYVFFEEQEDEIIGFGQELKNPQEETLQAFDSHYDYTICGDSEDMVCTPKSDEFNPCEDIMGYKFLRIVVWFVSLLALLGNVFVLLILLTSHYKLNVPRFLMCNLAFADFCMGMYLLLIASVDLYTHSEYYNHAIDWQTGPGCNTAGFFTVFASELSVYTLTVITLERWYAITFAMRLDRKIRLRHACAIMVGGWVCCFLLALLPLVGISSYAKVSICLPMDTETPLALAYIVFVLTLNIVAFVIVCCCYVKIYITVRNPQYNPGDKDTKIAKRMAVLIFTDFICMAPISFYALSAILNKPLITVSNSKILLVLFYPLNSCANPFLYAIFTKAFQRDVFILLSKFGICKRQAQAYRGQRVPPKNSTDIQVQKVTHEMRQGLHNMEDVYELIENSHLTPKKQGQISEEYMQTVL
Procedure, shortened: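 TSHR-HEK293 cells were plated and held 18 h at 37C/5% CO2, then given compound plus Ro20-1724 and stimulated with TSH at 1.5 ng/mL final. After 30 min at room temperature, cAMP was detected with cAMP-d2/anti-cAMP-cryptate (1 h) by fluorescence.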

[4] = qHTS assay to identify small molecule agonists of the estrogen receptor alpha (ER-alpha) signaling pathway in the presence of an antagonist - cell viability counter screen (AID 1259386);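 further: series mostly up to about 92 µM; cells exposed to compounds for 22 h at 37 °C before the viability read; nearly all actives have a fitted effect of over 30% in size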
Procedure, shortened: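 Cytotoxicity was measured in parallel with the ERE-luciferase agonist screen, in the same wells. The cells were VM7Luc4E2, which endogenously express ER-alpha, and treatment was with compounds plus 10.0nM ICI-182,780 for 22hr.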

[5] = target: Progesterone receptor (Homo sapiens) (UniProt P06401); assay: qHTS assay to identify small molecule agonists of the progesterone receptor (PR) signaling pathway (AID 1346784; calls by dose curve; further: nearly all actives have a fitted effect of over 30% in size)
Sequence of Progesterone receptor (Homo sapiens) (P06401 whole entry, looked up): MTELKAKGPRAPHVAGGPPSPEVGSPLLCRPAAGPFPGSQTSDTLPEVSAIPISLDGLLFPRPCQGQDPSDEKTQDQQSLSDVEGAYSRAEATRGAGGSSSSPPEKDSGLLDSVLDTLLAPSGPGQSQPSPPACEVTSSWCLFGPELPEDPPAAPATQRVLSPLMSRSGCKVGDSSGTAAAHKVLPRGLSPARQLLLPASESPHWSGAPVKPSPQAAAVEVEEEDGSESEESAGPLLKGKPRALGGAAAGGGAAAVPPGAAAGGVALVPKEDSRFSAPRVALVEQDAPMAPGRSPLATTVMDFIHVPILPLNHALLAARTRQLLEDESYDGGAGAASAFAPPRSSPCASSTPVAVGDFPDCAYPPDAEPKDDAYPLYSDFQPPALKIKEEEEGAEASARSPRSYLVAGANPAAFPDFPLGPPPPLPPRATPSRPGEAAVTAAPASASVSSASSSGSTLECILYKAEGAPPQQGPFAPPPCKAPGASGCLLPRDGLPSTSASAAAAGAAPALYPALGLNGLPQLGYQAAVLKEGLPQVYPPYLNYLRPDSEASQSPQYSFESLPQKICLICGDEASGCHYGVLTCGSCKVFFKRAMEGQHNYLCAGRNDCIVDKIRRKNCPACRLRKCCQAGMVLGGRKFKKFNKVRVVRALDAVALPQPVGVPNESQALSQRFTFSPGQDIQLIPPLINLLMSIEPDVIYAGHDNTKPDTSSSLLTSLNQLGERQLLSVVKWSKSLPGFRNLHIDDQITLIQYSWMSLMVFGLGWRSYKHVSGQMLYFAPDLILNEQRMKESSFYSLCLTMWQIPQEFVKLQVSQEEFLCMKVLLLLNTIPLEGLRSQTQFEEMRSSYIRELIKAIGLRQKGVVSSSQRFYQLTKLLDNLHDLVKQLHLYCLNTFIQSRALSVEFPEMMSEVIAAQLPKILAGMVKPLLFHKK
Procedure, shortened: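 Seed PR-UAS-bla HEK 293T cells (2% charcoal-stripped FBS), incubate 6 hr at 37C; add compounds in DMSO, 16 hr at 37C; add LiveBLAzer B/G substrate, 2 hr RT; read fluorescence intensity.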

[6] = target: Progesterone receptor (Homo sapiens) (UniProt P06401); assay: qHTS assay to identify small molecule antagonists of the progesterone receptor (PR) signaling pathway (AID 1346795; active means well fitted inhibition curve with a large enough effect in the signal ratio in the repeat runs, not every such curve was filed as active; the % refers to the signal ratio)
Procedure, shortened: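 Screening used a GripTite HEK293T line with PR-responsive UAS-beta-lactamase. Cells were challenged with compound in the presence of 1 nM R5020 final for 16 hr at 37C; B/G FRET substrate, 2 hr room temperature, fluorescence.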

[7] = qHTS assay to identify small molecule agonists of the progesterone receptor (PR) signaling pathway - cell viability counter screen (AID 1346799; calls by dose curve; further: nearly all actives have a fitted effect of over 45% in size)
Procedure, shortened: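 Using the same plates as the PR reporter screen, HEK293T PR-UAS-bla cells received compounds for 16 hr at 37C and were then lysed with CellTiter-Glo; luminescence was read 30 min later at room temperature.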

[8] = qHTS assay to identify small molecule antagonists of the TGF-beta/Smad signaling pathway - cell viability counter screen (AID 1346824); further: nearly all actives have a fitted effect of over 50% in size
Procedure, shortened: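 SBE-bla HEK 293T cells were plated overnight at 37 C, then given compounds in DMSO plus TGF-beta1 (added as 0.25 ng/mL solution) for 5 hr. After the bla read, CellTiter-Glo was added to the same wells and luminescence read after 30 min at room temperature.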

[9] = qHTS assay to identify small molecule agonists of the TGF-beta/Smad signaling pathway (AID 1346859; active means well fitted activation curve with a large enough effect in the signal ratio in the repeat runs, not every such curve was filed as active; the % refers to the signal ratio; further: series mostly up to about 77 µM)
Procedure, shortened: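 Beta-lactamase reporter activity downstream of Smad binding elements was measured in stably transfected HEK 293T cells; compounds were incubated for 5 hr, substrate for 2 hr at room temperature.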

[10] = Human pregnane X receptor (PXR) small molecule agonists, qHTS cell viability counter screen (AID 1346977); further: nearly all actives have a fitted effect of over 50% in size
Procedure, shortened: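 After a 5hr pre-incubation, PXR-Luc HepG2 cells received compounds plus positive control in DMSO and were kept 24hr at 37C. Cell viability was quantified by fluorescence from CellTiter-Fluor added for the final hour.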

[11] = Caspase-3/7 induction in HepG2 cells by small molecules, qHTS assay (AID 1346978); further: nearly all actives have a fitted effect of over 15% in size
Procedure, shortened: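 Wild-type HepG2 cells (2,000/well) were settled 5 h at 37 C, 5% CO2, then exposed to compounds in DMSO for 17 h. Caspase-3/7 activity was read by luminescence 30 min after adding Caspase-Glo 3/7 reagent at room temperature.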

[12] = Caspase-3/7 induction in CHO-K1 cells by small molecules, qHTS cell viability counter screen (AID 1346979); further: nearly all actives have a fitted effect of over 35% in size
Procedure, shortened: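 Multiplexed with Caspase-Glo 3/7 in CHO-K1 cells, this counter screen added CellTiter-Fluor after 16hr of compound exposure and recorded fluorescence 1hr later.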

[13] = Caspase-3/7 induction in CHO-K1 cells by small molecules, qHTS assay (AID 1346980); further: nearly all actives have a fitted effect of over 15% in size
Procedure, shortened: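 Wild-type cells were seeded at 1,500 per well and settled 5 hr at 37 C, 5% CO2, then exposed to DMSO-dissolved compounds for 17 hr. Caspase-Glo 3/7 reagent was added, and luminescence was read after 30min at room temperature.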

[14] = Caspase-3/7 induction in HepG2 cells by small molecules, qHTS cell viability counter screen (AID 1346981); further: series mostly up to about 92 µM; nearly all actives have a fitted effect of over 30% in size
Procedure, shortened: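 Cell viability is measured as a cytotoxicity counter screen alongside the Caspase-Glo 3/7 readout in identical wells. Wild-type HepG2 cells are treated with test compounds for 16 hr at 37 C before CellTiter-Fluor addition and a 1-hr incubation.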

[15] = qHTS assay to identify small molecule antagonists of the progesterone receptor (PR) signaling pathway - cell viability counter screen (AID 1346798); further: series mostly up to about 92 µM; nearly all actives have a fitted effect of over 50% in size
Procedure, shortened: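 Measures cytotoxicity in parallel with the PR antagonist reporter read: HEK293T PR-UAS-bla cells get compound and R5020 for 16 hr, and remaining viable cells are quantified by CellTiter-Glo luminescence.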

[16] = qHTS assay to identify small molecule agonists of the TGF-beta/Smad signaling pathway - cell viability counter screen (AID 1346829); further: top concentration of the series differs between compounds; nearly all actives have a fitted effect of over 45% in size
Procedure, shortened: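 CellTiter-Glo luminescence readout; SBE-bla HEK 293T cells, overnight plating, compound 5 hr at 37 C/5% CO2, then bla substrate 2 hr RT, then CellTiter-Glo 30 min RT.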

[17] = target: Thyrotropin-releasing hormone receptor (Homo sapiens) (UniProt P34981); assay: qHTS assay to identify small molecule agonists of the thyrotropin-releasing hormone receptor (TRHR) signaling pathway (AID 1346891; calls by dose curve;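 further: HEK293 cells expressing TRHR with calcium dye readout; series mostly up to about 58 µM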)
Sequence of Thyrotropin-releasing hormone receptor (Homo sapiens) (P34981 whole entry, looked up): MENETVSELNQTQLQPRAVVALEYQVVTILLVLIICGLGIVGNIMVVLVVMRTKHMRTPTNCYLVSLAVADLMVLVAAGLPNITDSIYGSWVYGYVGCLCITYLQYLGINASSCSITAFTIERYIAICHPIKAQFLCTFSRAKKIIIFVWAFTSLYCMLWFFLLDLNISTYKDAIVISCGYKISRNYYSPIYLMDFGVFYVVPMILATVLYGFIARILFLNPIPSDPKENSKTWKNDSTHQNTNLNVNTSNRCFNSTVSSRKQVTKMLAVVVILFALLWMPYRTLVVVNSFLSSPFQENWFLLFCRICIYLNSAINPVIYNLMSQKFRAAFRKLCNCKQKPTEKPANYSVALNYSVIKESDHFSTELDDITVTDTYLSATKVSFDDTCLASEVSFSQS
Procedure, shortened: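 Overnight-plated (18 h, 37 °C, 5% CO2) TRHR-Hek293 cells; 2 h calcium dye at 37 °C; compound in DMSO; 3-min kinetic fluorescence read.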

[18] = target: Thyrotropin-releasing hormone receptor (Homo sapiens) (UniProt P34981); assay: qHTS assay to identify small molecule antagonists of the thyrotropin-releasing hormone receptor (TRHR) signaling pathway (AID 1346877; active means well fitted inhibition curve with a large enough effect in the repeat runs, not every such curve was filed as active; further: series mostly up to about 51 µM)
Procedure, shortened: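 Antagonism is measured as suppression of the calcium response to 1 nM TRH in TRHR-HEK293 cells that have been dye-loaded for 2 h at 37 °C after overnight plating. Each compound is tested at 15 concentrations in triplicate.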

[19] = target: Estrogen receptor (Homo sapiens) (UniProt P03372); assay: qHTS assay to identify small molecule agonists of the estrogen receptor alpha (ER-alpha) signaling pathway in the presence of an antagonist (AID 1259383; calls by dose curve; further: top concentration of the series differs between compounds; nearly all actives have a fitted effect of over 15% in size)
Sequence of Estrogen receptor (Homo sapiens) (P03372 whole entry, looked up): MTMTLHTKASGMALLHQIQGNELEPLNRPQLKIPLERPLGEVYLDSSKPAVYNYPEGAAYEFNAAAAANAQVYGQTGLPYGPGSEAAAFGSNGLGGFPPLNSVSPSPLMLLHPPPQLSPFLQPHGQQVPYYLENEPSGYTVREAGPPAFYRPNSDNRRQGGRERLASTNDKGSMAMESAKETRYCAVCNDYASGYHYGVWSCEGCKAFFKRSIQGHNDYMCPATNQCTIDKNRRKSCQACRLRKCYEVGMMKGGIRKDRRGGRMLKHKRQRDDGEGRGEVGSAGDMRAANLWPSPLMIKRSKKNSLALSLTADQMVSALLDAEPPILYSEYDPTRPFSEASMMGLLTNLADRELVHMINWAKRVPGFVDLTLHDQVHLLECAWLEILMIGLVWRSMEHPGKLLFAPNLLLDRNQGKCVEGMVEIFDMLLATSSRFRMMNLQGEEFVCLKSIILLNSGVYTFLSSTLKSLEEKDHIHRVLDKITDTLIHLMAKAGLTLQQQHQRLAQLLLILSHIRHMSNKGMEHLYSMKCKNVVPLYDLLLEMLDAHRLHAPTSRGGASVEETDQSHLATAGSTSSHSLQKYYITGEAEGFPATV
Procedure, shortened: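 Agonist-mode confirmation in the presence of the ER antagonist ICI-182,780 at 10.0nM final. Breast-derived VM7Luc4E2 reporter cells were exposed to compounds for 22hr, and ERE-driven luciferase was quantified by luminescence.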

Measured: Potency

CC(N)CCCC(C)(C)O (configuration not stated)
inactive: [1] | [2] | [3] | [4] | [5] | [6] | [7] | [8] | [9] | [10] | [11] | [12] | [13] | [14]

C/C=C(\C)C(=O)OCCc1ccccc1
inactive: [1] | [4] | [5] | [6] | [15] | [7] | [8] | [16] | [9] | [17] | [10] | [11] | [12] | [13] | [14]

CC1=NN(c2ccc(S(=O)(=O)O)cc2)C(=O)C1
inactive: [1] | [2] | [3] | [4] | [5] | [6] | [15] | [7] | [8] | [16] | [18] | [10] | [11] | [12] | [13] | [14]

COC(=O)/C=C\C(=O)O
inactive: [19] | [2] | [3] | [4] | [5] | [6] | [15] | [7] | [8] | [16] | [9] | [18] | [17] | [10] | [11] | [12] | [13] | [14]

CO[Si](CCCn1c(=O)n(CCC[Si](OC)(OC)OC)c(=O)n(CCC[Si](OC)(OC)OC)c1=O)(OC)OC
inactive: [2] | [3] | [4] | [5] | [6] | [15] | [7] | [8] | [16] | [9] | [10] | [11] | [13] | [14]

CCCCCCCCCCCCCBr
inactive: [1] | [4] | [6] | [15] | [7] | [8] | [16] | [9] | [18] | [17] | [10] | [11] | [12] | [13] | [14]

C=C(C)C1CC=C(C)C(=O)C1 (configuration not stated)
inactive: [2] | [3] | [4] | [15] | [7] | [8] | [16] | [9] | [10] | [11] | [12] | [13] | [14]

CCCC(CC)c1ccccc1 (configuration not stated)
inactive: [19] | [2] | [3] | [4] | [5] | [6] | [15] | [7] | [8] | [16] | [9] | [10] | [11] | [12] | [13] | [14]

c1ccc2c(CC3=NCCN3)cccc2c1
inactive: [2] | [4] | [5] | [6] | [7] | [8] | [16] | [9] | [10] | [11] | [12] | [13] | [14]

CCCCCCCCCCCCCCCCCC#N
inactive: [19] | [2] | [3] | [4] | [6] | [7] | [8] | [16] | [9] | [10] | [11] | [13] | [14]

O=C(CN1CCNCC1)NC1CCCCC1
inactive: [19] | [2] | [3] | [4] | [6] | [7] | [8] | [16] | [9] | [17] | [10] | [11] | [13] | [14]

CCC(C)C(=O)OCCc1ccccc1 (configuration not stated)
inactive: [19] | [2] | [3] | [4] | [5] | [6] | [7] | [8] | [16] | [9] | [17] | [10] | [11] | [12] | [13] | [14]

O=C[O][Al]([O]C=O)[O]C=O
inactive: [19] | [2] | [3] | [4] | [5] | [6] | [15] | [7] | [8] | [16] | [9] | [18] | [17] | [10] | [11] | [12] | [13] | [14]

O/N=C/C=N/O
inactive: [2] | [3] | [4] | [5] | [6] | [15] | [7] | [8] | [16] | [9] | [17] | [10] | [11] | [12] | [13] | [14]

OC1OCCOC1O (configuration not stated)
inactive: [19] | [2] | [3] | [4] | [5] | [6] | [7] | [8] | [16] | [9] | [18] | [10] | [11] | [12] | [13] | [14]

CC/C(C)=N\O[Si](C)(O/N=C(\C)CC)O/N=C(\C)CC
inactive: [19] | [2] | [3] | [4] | [5] | [7] | [8] | [16] | [9] | [10] | [11] | [12] | [13]

CCN1CCCC1CN (configuration not stated)
inactive: [19] | [2] | [3] | [4] | [6] | [15] | [8] | [16] | [9] | [18] | [10] | [11] | [12] | [13] | [14]

CC(CO)(CO)CO
inactive: [19] | [2] | [3] | [4] | [5] | [15] | [7] | [8] | [16] | [9] | [18] | [17] | [10] | [11] | [12] | [13] | [14]

C=C(C)[C@@H]1CC=C(C)CC1
inactive: [19] | [4] | [5] | [15] | [7] | [8] | [16] | [10] | [11] | [12] | [13] | [14]

COc1cc2c(cc1OC)CN(C(=O)[C@H](C)N[C@@H](CCc1ccccc1)C(=O)O)[C@H](C(=O)O)C2
inactive: [19] | [2] | [3] | [4] | [5] | [6] | [15] | [7] | [8] | [16] | [9] | [18] | [17] | [10] | [11] | [12] | [13] | [14]

Source: PubChem BioAssay (Tox21)
